# High-throughput results as filed in PubChem BioAssay.
# Hits are enriched below; roughly 2.2% of the tested compounds scored in any of these assays.
# NPR1 activator – GC-A stimulated cGMP production enhancers – HEK293 GC-A cells, cGMP TR-FRET, EC30 ANP, primary screen | Atrial natriuretic peptide receptor 1 (Homo sapiens), P16066 | activation, % at 10 µM | hit rate 0.14% among 370,000 | 0% at EC30 ANP, 100% saturating ANP; in the data active means activation above about 40%
# proKLK7 act – proKLK7 zymogen activators, primary screen, biochemical, fluorescence intensity. Kallikrein-7 (Homo sapiens), P49862. purified proKLK7, EDANS-DABCYL substrate fluorescence; 100% is mature enzyme control, 0% vehicle. activation, % at 7 µM. hit rate 0.9% among 370,000. AID 652039, 2013;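 active means activation above the mean of all tested compounds plus 3 SD, computed per campaign excluding outliers beyond control limits, cut at about 13% in these data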
# ADAM17 inh – ADAM17 inhibitors, primary screen, biochemical, QFRET; Disintegrin and metalloproteinase domain-containing protein 17 (Homo sapiens), P78536; recombinant ADAM17, EDANS/DABCYL FRET peptide cleavage; inhibition, % at 6.95 µM; hit rate 0.83% among 370,000; AID 720648, 2013;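 active means inhibition above the mean of compounds lying between control limits plus 3 SD, set per campaign, cut at about 8.5% in these data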;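 further: 0% = DMSO-only wells as the low control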
# Target sequence (P78536 215-824 limits assumed): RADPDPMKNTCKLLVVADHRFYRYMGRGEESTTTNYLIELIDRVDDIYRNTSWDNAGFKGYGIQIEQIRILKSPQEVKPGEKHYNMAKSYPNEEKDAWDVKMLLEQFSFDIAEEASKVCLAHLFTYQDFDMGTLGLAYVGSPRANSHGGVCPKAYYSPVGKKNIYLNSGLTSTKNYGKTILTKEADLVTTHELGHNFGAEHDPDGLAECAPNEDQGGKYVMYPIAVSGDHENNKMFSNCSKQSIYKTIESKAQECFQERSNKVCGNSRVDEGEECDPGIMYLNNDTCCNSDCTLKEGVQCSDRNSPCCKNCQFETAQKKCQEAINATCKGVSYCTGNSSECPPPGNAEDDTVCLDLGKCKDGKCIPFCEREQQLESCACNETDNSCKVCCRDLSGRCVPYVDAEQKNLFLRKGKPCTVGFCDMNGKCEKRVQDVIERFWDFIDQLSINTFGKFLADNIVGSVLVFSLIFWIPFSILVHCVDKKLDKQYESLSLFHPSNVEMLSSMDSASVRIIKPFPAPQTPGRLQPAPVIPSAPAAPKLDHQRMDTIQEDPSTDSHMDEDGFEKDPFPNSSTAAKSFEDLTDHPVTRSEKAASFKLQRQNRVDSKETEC
# NPR2 activator – human GC-B receptor activators, primary screen, HEK293 GC-B cells, cGMP TR-FRET, EC30 CNP | Atrial natriuretic peptide receptor 2 (Homo sapiens), P20594 | 0% at EC30 CNP, 100% saturating CNP | activation, % at 10 µM | hit rate 0.11% among 370,000 | AID 1920062, 2024;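 active means activation at 10 µM reaching about 35% in either raw or pattern-adjusted values, limit read from the data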
# ADAM10 inh – human ADAM10 inhibitors, primary screen, biochemical, QFRET, HTS. Disintegrin and metalloproteinase domain-containing protein 10 (Homo sapiens), O14672. recombinant ADAM10, EDANS/DABCYL FRET peptide cleavage, 3 h. inhibition, % at 7 µM. hit rate 0.62% among 370,000;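 active means inhibition above a per-campaign cutoff equal to the mean of compounds falling between control-based bounds plus 3 SD, cut at about 20% in these data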;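 further: 0% = DMSO wells while the 100% control is not disclosed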
# ADAM10 confirm – human ADAM10 inhibitors, confirmation, biochemical, QFRET, triplicate; shares compounds with ADAM10 inh; ADAM10 QFRET peptide cleavage, EDANS fluorescence; inhibition, % at 6.95 µM; hit rate 1% among 2,100;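 active means inhibition above about 20% chosen separately for each screening run, limit read from the data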;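 further: 0% = DMSO wells and 100% = marimastat wells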
# ADAM17 counter – ADAM17 inhibitors, counter-screen for ADAM10 exosite inhibitor project, biochemical, QFRET, high throughput | hit rate 0.5% among 2,100 | shares compounds with ADAM10 inh | inhibition, % at 6.95 µM | ADAM17 QFRET peptide cleavage, EDANS fluorescence;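 active means mean triplicate inhibition above the solvent-only control wells' mean plus 3 SD, cut at about 12% in these data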;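 further: 0% = DMSO wells and 100% = marimastat wells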
# ADAM10 ctr – ADAM10 inhibitors, counter-screen for ADAM17 exosite inhibitor project, biochemical, FRET, human ADAM10 | shares compounds with ADAM17 inh | recombinant ADAM10, EDANS/DABCYL FRET peptide cleavage, 3 h | inhibition, % at 6.95 µM | hit rate 47% among 2,900 | AID 743256, 2014;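 active means mean inhibition over the triplicate runs exceeds the activity threshold set in the earlier primary screen, cut at about 20% in these data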;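 further: 0% = DMSO wells and 100% = marimastat wells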
# ADAM17 confirm – ADAM17 inhibitors, hit retest, confirmation, biochemical, QFRET peptide cleavage; shares compounds with ADAM17 inh; inhibition, % at 6.95 µM; recombinant ADAM17, EDANS/DABCYL QFRET peptide cleavage; hit rate 65% among 2,900;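 active means mean inhibition across replicates above the hit cutoff set in the primary screen, cut at about 8.5% in these data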;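 further: 0% = DMSO wells and 100% = marimastat wells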
# Starred values were filed as active, the others as inactive; i = inactive; · = no result given.
SMILES,NPR1 activator,proKLK7 act,ADAM17 inh,NPR2 activator,ADAM10 inh,ADAM10 confirm,ADAM17 counter,ADAM10 ctr,ADAM17 confirm
COc1cc(C(c2c(C)[nH][nH]c2=O)c2c(C)[nH][nH]c2=O)cc([N+](=O)[O-])c1O,-4,0,10*,1,20*,5,0,3,0
CC(O)(c1ccccc1)c1nc(-c2cc3ccccc3o2)cs1 (stereo not given),11,1,8.7*,-9,26*,13,4,30*,15*
O=C(Oc1cccc(/C=N/Nc2nc(Nc3ccccc3)nc(N3CCOCC3)n2)c1)c1ccco1,6,0,8.8*,3,22*,8,3,41*,23*
O=C(Nc1ccccc1)C1=C[C@@H](c2ccccc2)C[C@@H](OCc2ccc(CO)cc2)O1,-3,0,2,0,6,·,·,·,·
c1cc2c(cc1C1CCCCC1)c1c3n2CCN=C3CCC1,-5,2,-8,-12,-9,·,·,·,·
CC(C(=O)O)N1C(=O)/C(=C/c2cccn2C)SC1=S (stereo not given),0,0,2,3,9,·,·,·,·
CC(C)(C)N(Cc1cn(Cc2ccccc2)nn1)S(=O)(=O)c1ccc(F)cc1Br,2,0,0,1,-1,·,·,·,·
Cc1cc(C)n(Cc2ccc(NC(=O)c3ccc(COc4ccccc4Br)cc3)cc2)n1,24,-1,11*,4,29*,10,4,17,12*
Clc1ccc(-n2ncc3c(NCc4cccs4)ncnc32)cc1,6,0,-4,-7,2,·,·,·,·
COc1ccc(NC(=O)COC(=O)Cc2c[nH]c3ccccc23)cc1Cl,-4,0,-1,-3,-10,·,·,·,·
COc1ccc(C2c3c(-c4ccccc4O)n[nH]c3C(=O)N2Cc2ccco2)cc1 (stereo not given),6,0,8,-2,16,·,·,·,·
O=C(NCc1ccccc1)C1=C[C@H](c2ccc(Br)cc2)C[C@H](OCc2ccc(CO)cc2)O1,-3,1,9.9*,-1,21*,12,4,28*,18*
CCn1c(NCc2ccccc2NS(=O)(=O)c2ccc(C)cc2)nc2ccccc21,-10,-1,16*,-3,27*,6,3,24*,15*
CCC(C)CNC(=O)CN1C(=O)C2CCCCN2C(=O)c2ccccc21 (stereo not given),3,1,-5,3,-15,·,·,·,·
O=C(Nc1ccccc1)Nc1cc(OCC(F)(F)F)cc(OCC(F)(F)F)c1,8,0,15*,-4,31*,9,2,28*,17*
CN(Cc1c(O)ccc2c1oc(=O)c1ccccc12)C1CCCCC1,-5,-3,-7,-5,-34,·,·,·,·
COc1ccc(/C=N/NC(=O)Cc2csc(Nc3cccc(C(F)(F)F)c3)n2)cc1C,-5,0,13*,7,28*,6,2,33*,20*
O=C(NCCC1=CCCCC1)C1CCN(S(=O)(=O)c2ccccc2[N+](=O)[O-])CC1,3,0,0,-10,4,·,·,·,·
O=C(Nc1ccccc1)C1=C[C@@H](c2ccc(C(F)(F)F)cc2)C[C@@H](OCc2ccc(CO)cc2)O1,-2,1,11*,1,27*,7,3,13,10*
CCOc1cc(/C=N/O)cc(Br)c1OCc1ccc(Cl)cc1,-15,1,8.9*,-17,25*,6,3,52*,21*
CN(c1ccccc1)S(=O)(=O)c1cccc(NC(=O)CSc2ncc(C(F)(F)F)cc2Cl)c1,-2,0,10.0*,2,20*,10,4,26*,10*
COc1ccc(CCN2C(=O)c3[nH]nc(-c4ccccc4O)c3C2c2cccc(Cl)c2)cc1 (stereo not given),-14,0,14*,-10,36*,11,5,41*,17*
CC(=O)n1cc([C@H]2C=C(C(=O)NCc3ccccc3)O[C@@H](OCc3ccc(CO)cc3)C2)c2ccccc21,2,1,4,-5,-2,·,·,·,·
O=C(Cc1cccc2ccccc12)Nc1ccc(OC(F)F)c(Cl)c1,0,0,9.9*,1,23*,6,2,30*,20*
O=C(/C=C/c1ccc(Cl)cc1)N1CCN(c2c(Cl)cccc2[N+](=O)[O-])CC1,-37,1,12*,-16,23*,4,1,19,8.7*
SMILES,NPR1 activator,proKLK7 act,ADAM17 inh,NPR2 activator,ADAM10 inh,ADAM10 confirm,ADAM17 counter,ADAM10 ctr,ADAM17 confirm
COc1cc(NC(=O)C2CCCN(S(=O)(=O)c3cccs3)C2)cc(OC)c1 (stereo not given),0,0,4,-2,-8,·,·,·,·
COc1ccc(CN(C(=O)c2snc(C(N)=O)c2N)C(C(=O)NC2CCCC2)c2ccc(OC)c(OC)c2)cc1 (stereo not given),-2,-1,-34,-4,-101,·,·,·,·
CCc1cccc2c(C(=O)CN3C(=O)NC(C)(c4cccc5ccccc45)C3=O)c[nH]c12 (stereo not given),-2,0,9.6*,6,30*,8,2,28*,16*
Cc1[nH]c2ccccc2c1C(=O)CSC(=S)N(C)C1CCCCC1,0,0,-2,-2,-6,·,·,·,·
COc1cc([N+](=O)[O-])cc(/C=N/NC(=O)C(C)Nc2ccccc2C)c1O (stereo not given),0,-1,10.0*,-2,26*,0,1,24*,12*
Cc1ccc(-c2cc(C(=O)NN=Cc3cccc4ccccc34)[nH]n2)cc1C,-2,-11,2,-10,7,·,·,·,·
